# Source: PubChem BioAssay
# Key:
# PEG-3 [1] = biological target: PEG-3 (UniProt Q6IN02); experiment: inhibition of PEG-3 promoter-driven reporter – cell-based, HeLa, luciferase, CREF/GAPDH counter-screen panel, dose response (AID 624167); settings: CREF/GAPDH counter-screens; HeLa PEG-Prom luciferase reporter, overnight, run 1, dose range 1, at 100 µM (top of the series) unless noted
# PEG-3 [2] = biological target: PEG-3 (UniProt Q6IN02); experiment: as above; settings: CREF/GAPDH counter-screens; HeLa PEG-Prom luciferase reporter, overnight, run 2, dose range 1, at 100 µM (top of the series) unless noted
# Rat fibroblasts (CREF) [3] = experiment: as above; settings: CREF/GAPDH counter-screens; run 1, dose range 1, at 100 µM (top of the series)
# Rat fibroblasts (CREF) [4] = experiment: as above; settings: CREF/GAPDH counter-screens; run 2, dose range 1, at 100 µM (top of the series)
# [5] = biological target: Tumor necrosis factor receptor superfamily member 10B (Homo sapiens) (UniProt O14763); experiment: viability loss of caspase-8 NB7 cells with TRAIL – with/without TRAIL, luminescence panel, confirmation (AID 651596); settings: NB7 neuroblastoma + caspase-8, TRAIL sensitization, NB7 Caspase-8, with TRAIL, mean of runs, at 10 µM, stronger effect = higher value
# Tumor necrosis factor receptor superfamily member 10B (Homo sapiens), sequence (O14763 whole entry, looked up): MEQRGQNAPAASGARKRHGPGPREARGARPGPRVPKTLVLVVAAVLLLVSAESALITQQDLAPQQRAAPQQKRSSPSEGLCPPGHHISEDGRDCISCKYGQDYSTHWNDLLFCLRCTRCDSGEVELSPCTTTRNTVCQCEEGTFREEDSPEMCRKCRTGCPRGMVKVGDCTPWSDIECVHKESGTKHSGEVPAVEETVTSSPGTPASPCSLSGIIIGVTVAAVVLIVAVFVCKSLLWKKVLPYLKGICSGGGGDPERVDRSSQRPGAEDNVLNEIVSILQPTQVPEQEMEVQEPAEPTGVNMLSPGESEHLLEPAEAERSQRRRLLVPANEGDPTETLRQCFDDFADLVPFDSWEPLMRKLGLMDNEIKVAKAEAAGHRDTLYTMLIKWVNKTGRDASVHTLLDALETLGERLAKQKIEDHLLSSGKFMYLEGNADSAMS
# [6] = as above; settings: NB7 neuroblastoma + caspase-8, without TRAIL, NB7 Caspase-8, without TRAIL, mean of runs, at 10 µM
# [7] = NFkB reporter suppression in cystic fibrosis bronchial cells – cell-based, uHTS hits, panel, cytotoxicity readout, dose response (AID 624344); settings: CF bronchial epithelial cells, PAF-induced NFkB reporter inhibition, with PAF, run 1; at 79 µM (top of the series) unless noted
# [8] = as above; settings: CF bronchial epithelial cells, PAF-induced NFkB reporter inhibition, with PAF, run 2; at 79 µM (top of the series) unless noted
# PEG-3, sequence (Q6IN02 whole entry, looked up): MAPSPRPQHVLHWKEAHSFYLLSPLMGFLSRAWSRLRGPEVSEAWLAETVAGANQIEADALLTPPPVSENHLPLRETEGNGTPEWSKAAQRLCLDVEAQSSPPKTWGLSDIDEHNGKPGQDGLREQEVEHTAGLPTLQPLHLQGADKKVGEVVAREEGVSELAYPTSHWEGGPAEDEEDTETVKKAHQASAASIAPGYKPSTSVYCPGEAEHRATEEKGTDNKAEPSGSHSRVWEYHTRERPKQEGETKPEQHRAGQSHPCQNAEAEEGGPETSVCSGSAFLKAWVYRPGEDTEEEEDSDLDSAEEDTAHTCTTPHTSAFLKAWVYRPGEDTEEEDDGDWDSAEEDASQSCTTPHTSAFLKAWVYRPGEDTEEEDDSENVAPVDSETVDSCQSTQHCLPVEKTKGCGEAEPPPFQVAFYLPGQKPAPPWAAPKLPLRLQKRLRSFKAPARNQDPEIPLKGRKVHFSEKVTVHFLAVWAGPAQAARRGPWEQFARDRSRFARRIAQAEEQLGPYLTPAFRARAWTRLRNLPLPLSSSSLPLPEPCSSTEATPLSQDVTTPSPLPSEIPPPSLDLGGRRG
SMILES,inhibition (PEG-3 [1]),inhibition (PEG-3 [2]),inhibition (Rat fibroblasts (CREF) [3]),inhibition (Rat fibroblasts (CREF) [4]),activity [5],activity [6],inhibition [7],inhibition [8]
Cc1ccccc1OCC(O)CNC1CCC(NCC(O)COc2ccccc2C)CC1 (stereo unspecified),94.1%,95.8%,98.1%,97.9%,94.4%,99.8%,–,–
Cc1ccc(C(C[N+](=O)[O-])Sc2ccc(N)cc2)cc1 (stereo unspecified),98.7%,101%,96.1%,96.3%,–,–,–,–
CS(=O)(=O)Nc1cccc(NC(=O)C2Cc3c(-c4ccccc4)ccnc3O2)c1 (stereo unspecified),58.9%,75.2%,35.5%,40%,57%,69.3%,–,–
COc1ccccc1Nc1nc(-c2sc(NC(=O)c3ccco3)nc2C)cs1,38%,52.5%,35.4%,40.3%,–,–,–,–
CC1=CC2C(C(O)CC3(C)C2CC(C)C32OCOC23COCO3)C2(C)C/C(=C\O)C(=O)C=C12 (stereo unspecified),102%,101%,100%,100%,94.3%,98.1%,–,–
Cc1ccc(-c2cc3c(nn2)-c2ccccc2C3=O)cc1,98.6%,88.7%,92.8%,94.8%,–,–,–,–
C(=NNc1ccc2ccccc2n1)c1ccccn1,99%,102%,99%,99.3%,82.5%,86%,–,–
CCN1C=CC(=C2C(=O)c3ccccc3C2=O)C=C1,96.8%,98.3%,99.8%,101%,–,–,–,–
COc1cccc(OC)c1C(=O)Nc1cc(C)nn1-c1nc2ccccc2[nH]1,37.6%,65.1%,2.09%,12.6%,–,–,111%,101%
CN(C)c1ccc(C=c2c3ccccc3n3c2cc(-c2ccccc2)[n+]3C)cc1,98.9%,102%,101%,100%,–,–,–,–
CC(=O)n1cc(N(C(=O)CCl)c2ccc(C)cc2)c2ccccc21,102%,99%,99.7%,95.3%,99.6%,99.7%,–,–
